# Reference: the OligoGym collection
# Biological target: FASN
# Experiment: pooled miR-30 sensor sort-seq; sequence = guide strand
# Conditions: shRNA
row,Sequence,sensor-assay potency score (higher = more potent)
1,TTCCTCGGAGTGAATCTGGGTT,0.14
2,TAGTAGACCGTGCAGAGCTGGG,-0.853
3,TTGACAGCAGCCAAGTCGCGGA,-0.675
4,TTTCTCACAGATACGCTCCATG,-0.419
5,TTCTTTGATGCACTGTCCCCTC,-0.75
6,TAGGTGGGGATGCTGAGCCGGG,-1.21
7,TCCACGAACTCAAACACCGGGG,-1.02
8,AAGAACTCCAGGTTGTCCCTGT,0.747
9,TTGATGATCAGGTCCACGGCGG,0.0156
10,ATAGGTGACTTCCAGCAGCAGC,-1.01
11,TTGTTGACATTGTACTCGGCGG,-1.03
12,TTGCACACCAGGAGGTCGGCGC,-0.835
13,TTCAGCTTGCCGGACCGCCGGG,-0.801
14,TTGAGCTGAAGCCTGCAGGCAG,-0.315
15,TTCATAGGTGACTTCCAGCAGC,-0.213

# Biological target: FBLIM1
# Experiment: as above
# Conditions: shRNA
row,Sequence,sensor-assay potency score (higher = more potent)
1,TTGAAGAGCTGCATAGGTGCAG,0.627
2,TTTCTCAACAGGTTCTGCCGGG,0.497
3,TAATAAACCAGTAGACAGGAAA,-1.08
4,TCTGGTAGAAGCTCTGCCCAGC,-0.202
5,TTTCATGGAAGTTTCTTCCCAT,0.731
6,TGAAGAGCTGCATAGGTGCAGC,-0.713
7,TCTAAGTCTGCAATGAGTGAGG,-0.617
8,TCGACAGACAGGAGGATCCTGC,-0.78
9,TTCTCAACAGGTTCTGCCGGGG,-0.331
10,TTCTGGTAGAAGCTCTGCCCAG,-1.24
11,TTTCCTGTAGAAGTCGTCCAGG,-0.297
12,TAGACAGGAAACTCTGGCCCAG,-0.916

# Biological target: FBXL21
# Experiment: as above
# Conditions: shRNA
row,Sequence,sensor-assay potency score (higher = more potent)
1,TTAACATGAGTCTCGCTTGAGA,-0.687
2,TTCAGTGTGAATTTCATCTAGG,0.327
3,TTGAGTTGATAAAAACAACTGT,0.22
4,AACAACATTAACTCTAGGGGAA,-0.232
5,TGCATAACAACATTAACTCTAG,-0.667
6,TAACAACATTAACTCTAGGGGA,-0.101
7,TAGAGTGTCACTATTATTGGCC,0.27
8,TTCTTTGAAGAACGTCTCGAAT,-1.19
9,TTTAATGATCTGCTGAATGAGA,-0.579
10,TCACACAGTCTTACAAACCTGA,0.117
11,TCAAATTCAAACTTTCTCCAAA,-0.476
